Bioassay records as filed in PubChem.
A selection: hits, their analogues and other compounds. The true share with any hit is near 1.2%.
TbPYK inhibitor: qHTS of Trypanosoma Brucei Inhibitors. pyruvate kinase (Trypanosoma brucei), Q57TT1. TbPYK enzyme, Kinase-Glo Plus ATP luminescence, 45 min. Potency, µM (series often up to 76.8 µM), inactives show at the highest dose activity, negative = inhibition, usual class: inhibitors. actives 0.12% (n = 410,000). AID 624173, 2012; note: % is set by controls: 0 for no effect and ±100 for the full control effect; nearly all actives have a fitted effect of over 50% in size
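Quantitative HTS: titrated library compounds versus trypanosomal pyruvate kinase in TEA buffer (pH 7.2) containing KCl, MgCl2, BSA and Tween-20. Reactions were initiated with ADP, 130 uM final. Kinase-Glo Plus luminescence was read after 45 min at RT.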
Giardia FBPA inh: qHTS Assay for Inhibitors of Fructose-1,6-bisphosphate Aldolase from Giardia Lamblia. A8B2U2. purified Giardia FBPA. Potency, µM (highest dose often 59.6 µM), for the others: top-dose activity, negative = inhibition, hits mostly inhibitors. actives 0.71% (n = 290,000). AID 2451, 2010; note: % is set by controls: 0 for no effect and ±100 for the full control effect; nearly all actives have a fitted effect of over 55% in size
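40 nM FBPA preincubated 10 min at RT with compound (up to 57.5 uM final), then substrate plus GAPDH/TPI/NAD/arsenate coupling and diaphorase/resazurin added. Fluorescence read after 20 min at RT, 525/598 nm.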
LmPK inh: qHTS Assay for Inhibitors of Leishmania Mexicana Pyruvate Kinase (LmPK) | Q27686 | purified LmPK, Kinase-Glo ATP luminescence, 1 h | Potency, µM (titrated, usually from 57.5 µM), for the others: top-dose activity change, negative = inhibition, usual class: inhibitors | actives 0.37% (n = 290,000) | AID 1721, 2009; note: % is set by controls: 0 for no effect and ±100 for the full control effect
Target sequence (Q27686 whole entry, looked up): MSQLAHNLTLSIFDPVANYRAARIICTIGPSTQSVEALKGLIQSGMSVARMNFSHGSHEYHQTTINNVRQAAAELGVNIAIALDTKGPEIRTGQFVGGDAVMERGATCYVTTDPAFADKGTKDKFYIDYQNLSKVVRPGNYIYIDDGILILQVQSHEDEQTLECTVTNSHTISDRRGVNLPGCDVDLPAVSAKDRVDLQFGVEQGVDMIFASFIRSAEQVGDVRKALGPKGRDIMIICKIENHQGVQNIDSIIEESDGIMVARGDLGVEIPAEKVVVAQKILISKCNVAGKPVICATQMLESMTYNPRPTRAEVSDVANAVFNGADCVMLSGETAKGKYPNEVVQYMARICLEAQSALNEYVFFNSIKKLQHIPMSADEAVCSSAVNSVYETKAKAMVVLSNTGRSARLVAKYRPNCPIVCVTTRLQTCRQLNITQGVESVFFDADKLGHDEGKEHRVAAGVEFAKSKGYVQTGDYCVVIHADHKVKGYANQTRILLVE
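Screened at intermediate enzyme activity to detect both inhibitors and activators: LmPK at 0.1 nM, with a 0.5 nM enzyme column as activation reference. PEP 0.5 mM, ADP 0.1 mM; ATP detected by luminescence after 1 h.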
NS1 inh: qHTS Assay for Inhibitors of Influenza NS1 Protein Function | Potency, µM (highest dose often 46.1 µM), for the others: top-dose activity, positive = more growth | actives 0.4% (n = 270,000) | AID 2326, 2010; calls by dose curve; note: actives are rising curves; nearly all actives have a fitted effect of over 50% in size
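Recovery from NS1-induced slow growth read by OD600 in budding yeast switched to galactose assay medium (pH 6.0, -URA) at 1:100 dilution. Compound 23 nl per well; the matching strain lacking NS1 serves as control.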
AMA1 RON2 block: qHTS for Inhibitors of AMA1-RON; Towards Development of Antimalarial Drug Lead: Primary Screen; AlphaScreen AMA1-biotinylated RON2 peptide binding; Plasmodium falciparum AMA1 (3D7) - RON2 peptide interaction; Potency, µM (titrated, usually from 58.2 µM), for inactives: at the top dose activity change, negative = inhibition, hits mostly inhibitors; actives 0.2% (n = 360,000);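 note: 0% = vehicle wells and -100% = peptide control; nearly all actives have a fitted effect of over 45% in size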
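AMA1 (3D7) with his tag at 25 nM final met compounds first, then biotinylated RON2 peptide at 25 nM; detection used donor plus acceptor beads, 10 µg/mL apiece, read by AlphaScreen after 30 min at room temperature.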
* = called active by the depositor; [ ] = remark or other dose. Unless noted, calls come from the whole dose curve; as a rule, active = well fitted curve in the direction sought with a large enough effect; inconclusive = small, poorly fitted or top-dose-only effect, or another doubt; inactive = no such curve, though single readings can be large; an effect the other way counts as inactive or inconclusive. Potency is the fitted concentration of half-maximal effect.

`O=C(O)CN1C(=O)/C(=C/c2ccc(SCc3ccccc3)o2)SC1=S` gave TbPYK inhibitor -14%, Giardia FBPA inh 20µM*, LmPK inh -4% and AMA1 RON2 block -4%.
`CCC(C)NC(=O)c1cccc(OCc2c(C)noc2C)c1` (stereo unspecified) gave TbPYK inhibitor 6%, Giardia FBPA inh -4%, LmPK inh 1%, NS1 inh -9% and AMA1 RON2 block 32%.
Screening CCCn1nc(NC(=O)C2CCCO2)c2cc3cc(C)ccc3nc21 (stereo unspecified) returned TbPYK inhibitor -14%, Giardia FBPA inh -6%, LmPK inh 7%, NS1 inh -13% and AMA1 RON2 block 1.1µM*.
`S=c1[nH]nc(Cc2cccs2)n1-c1cccc2ccccc12` gave TbPYK inhibitor inconclusive, Giardia FBPA inh 13%, LmPK inh 7.9µM*, NS1 inh -5% and AMA1 RON2 block 41%.
C[C@H](Br)C(=O)Nc1ccc(C(=O)O)c(O)c1 was read as NS1 inh -7%.
Screening Cc1cc(NC(=O)c2cccc(S(=O)(=O)N3CCCCCC3)c2)n(-c2ccccn2)n1 returned TbPYK inhibitor 0%, Giardia FBPA inh 5%, LmPK inh 0%, NS1 inh -37% and AMA1 RON2 block -6%.
For COc1cccc(CCc2ccccc2OCC[C@@H]2C[C@@H](O)CN2C)c1 the results were Giardia FBPA inh -12%.
`Cc1cc(C)c2cc3c(N)c(C(=O)Nc4c(C)[nH]c(=O)[nH]c4=O)sc3nc2c1` gave TbPYK inhibitor -5%, Giardia FBPA inh inconclusive, LmPK inh 1%, NS1 inh 1.4µM* and AMA1 RON2 block 44%.
Screening Cc1nn(-c2ccccc2)c(C)c1/C=N/n1c(-c2ccc(Cl)cc2)n[nH]c1=S returned TbPYK inhibitor -30%, Giardia FBPA inh 8%, LmPK inh 2%, NS1 inh 13% and AMA1 RON2 block -8%[2.32 µM].
For Oc1cc2cc(CCN3CCN(c4nsc5ccccc45)CC3)c(Cl)cc2[nH]1 the results were TbPYK inhibitor 1%.
CNC[C@@H](SC)c1ccc(O)c(O)c1 was read as NS1 inh -1%.
`C=CCn1c(O)c(CN2CCOCC2)c(C)c(C#N)c1=O` gave TbPYK inhibitor -11%, Giardia FBPA inh 14µM*, LmPK inh -1%, NS1 inh -6% and AMA1 RON2 block 15%.
For CC(C)(S)C(=O)N[C@H](CS)C(=O)O the results were TbPYK inhibitor -20%.
For O=C1/C(=C/c2cccs2)CCC/C1=C\c1cccs1 the results were TbPYK inhibitor -3%, LmPK inh -12%, NS1 inh -12% and AMA1 RON2 block 11µM*.
CN(CCCNC(=O)c1ccc(/C=N/O)nc1)CCCN(C)Cc1ccccc1 was read as TbPYK inhibitor 6%, LmPK inh -3%, NS1 inh 15% and AMA1 RON2 block 46%.
For Cc1ccc(-c2nc(-c3ccccn3)no2)cc1[N+](=O)[O-] the results were TbPYK inhibitor 7%, Giardia FBPA inh 2%, LmPK inh 14µM*, NS1 inh -2% and AMA1 RON2 block 4%.
Screening Nc1ccccc1SC(CC(=O)c1ccccc1)c1ccccc1 (stereo unspecified) returned TbPYK inhibitor -15% and AMA1 RON2 block -7%.
Screening NC(=O)c1ccccc1N/C=C/C(=O)c1cccs1 returned TbPYK inhibitor -14%, Giardia FBPA inh 1%, LmPK inh 16µM*, NS1 inh -18% and AMA1 RON2 block 0%.
`S=c1[nH]nc(Cc2cccs2)n1-c1ccccc1Cl` gave TbPYK inhibitor inconclusive, Giardia FBPA inh -4%, LmPK inh 10µM*, NS1 inh -3% and AMA1 RON2 block 99%.
`CC(=O)Nc1ccc(-c2cc(N)n(-c3ccccc3)n2)cc1` gave TbPYK inhibitor -27%, Giardia FBPA inh -20%, LmPK inh 16µM*, NS1 inh 25% and AMA1 RON2 block -3%.
CCCc1nc2oc3cc(OC)ccc3c(=O)c2c(=O)n1Cc1ccco1 was read as TbPYK inhibitor 4%, Giardia FBPA inh -10%, LmPK inh -4%, NS1 inh -35% and AMA1 RON2 block -6%.
COC1=C(Nc2ccccc2OC)C(=O)c2ccccc2C1=O was read as TbPYK inhibitor 1%, Giardia FBPA inh inconclusive, LmPK inh -26%, NS1 inh -2% and AMA1 RON2 block inconclusive.
Screening CCN(CC#CCC(O)(c1ccccc1)C1CCCC1)C(C)C (stereo unspecified) returned TbPYK inhibitor -2%, LmPK inh 0%, NS1 inh 12% and AMA1 RON2 block -3%.
Screening COc1cnc(-c2ccccn2)[nH]c1=O returned TbPYK inhibitor -1%, Giardia FBPA inh 3.5µM*, LmPK inh -12% and AMA1 RON2 block 71%.
O=C(NCCNCCO)C1(C(F)(F)F)CC(CCc2ccccc2)CCCO1 (stereo unspecified) was read as Giardia FBPA inh 10%.
For Cc1ccc(OCCCn2ccnc2)c([N+](=O)[O-])c1 the results were TbPYK inhibitor 29%, Giardia FBPA inh -23%, LmPK inh -3%, NS1 inh 1% and AMA1 RON2 block inconclusive.
For CCOC(=O)Cc1csc(NC(=O)CCc2ccc(S(=O)(=O)N3CCOCC3)cc2)n1 the results were TbPYK inhibitor 3%, Giardia FBPA inh -1%, LmPK inh -2%, NS1 inh -3% and AMA1 RON2 block 1%.
Screening CCOc1ccccc1N1CSC2=C(C#N)C(c3c(OC)ccc4ccccc34)CC(=O)N2C1 (stereo unspecified) returned TbPYK inhibitor 3.5µM*, Giardia FBPA inh 6.3µM*, LmPK inh 4%, NS1 inh inconclusive and AMA1 RON2 block 15%.
COc1ccc(C(=O)NC(=S)N2CCC(C)CC2)cc1Br was read as TbPYK inhibitor 2%, LmPK inh -4%, NS1 inh -18% and AMA1 RON2 block 34%.
For C[C@H]1C[C@@H]2[C@H]([C@@H](O)C[C@@]3(C)[C@H]2CC[C@]3(O)C(=O)COC(=O)CCC(=O)O)[C@@]2(C)C=CC(=O)C=C12 the results were TbPYK inhibitor 5%.
Cc1nc(Nc2nc3ccccc3o2)nc(C)c1C was read as TbPYK inhibitor inconclusive, Giardia FBPA inh -6%, LmPK inh 18µM* and AMA1 RON2 block 22%.
`O=c1c2ccccc2ncn1Cc1cccc2ccccc12` gave TbPYK inhibitor -1%, Giardia FBPA inh 10%, LmPK inh 1%, NS1 inh 0% and AMA1 RON2 block -5%.
Cc1ccc2nc(-c3cccc(N)c3)[nH]c2c1 was read as TbPYK inhibitor -15%, Giardia FBPA inh -20%, LmPK inh 16µM*, NS1 inh -1% and AMA1 RON2 block inconclusive.
